“And” between values parts separate entries of the source, which are not always exact repeats. Equal entries are not always repeated. Out of some 5,500 compounds screened, about 2,000 (36%) were called active. Not shown: some 18% with an inconclusive outcome. Cut-off read from the data, not from the text of the source: active = normalized growth mostly below about 0.91 (no sharp cut-off); inconclusive = no clear call, values can overlap the other calls; inactive = mostly above about 0.92. Some of the results follow.
Experiment: chemical genetic growth profiling, strain panel (AID 1159580);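 note: tested at 20 µM; growth read once vehicle control cultures reached saturation at 30 °C; 1 = growth at the plate median or of vehicle wells; lower values mean less growth of the strain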
Settings: S. cerevisiae deletion strains, growth OD

Measured: normalized growth

CCCCC(=O)O[C@]1(C(=O)CO)[C@@H](C)CC2C3CCC4=CC(=O)C=C[C@]4(C)[C@@]3(F)C(O)C[C@@]21C (stereo partly drawn)
inactive: locus YAL013W, strain DEP1, active compounds read low 0.968 | locus YAL021C, strain ccr4, active compounds read low 0.982 | locus YAL026C, strain drs2, active compounds read low 1.01 | locus YAL030W, strain snc1, active compounds read low 0.981 | locus YBL061C, strain skt5, active compounds read low 0.978 | locus YBR009C, strain hhf1, active compounds read low 0.99 | locus YBR021W, strain FUR4, active compounds read low 0.986 | locus YBR023C, strain chs3, active compounds read low 0.98 | locus YBR171W, strain sec66, active compounds read low 0.941 | locus YBR229C, strain ROT2, active compounds read low 0.99 | locus YBR231C, strain swc5, active compounds read low 0.948 | locus YBR279W, strain paf1, active compounds read low 0.991 | locus YCL011C, strain gbp2, active compounds read low 0.99 | locus YCL016C, strain dcc1, active compounds read low 1.01 | locus YCL029C, strain bik1, active compounds read low 0.981 | locus YCL069W, strain vba3, active compounds read low 0.989 | locus YCR088W, strain abp1, active compounds read low 0.997 | locus YDL005C, strain med2, active compounds read low 0.972 | locus YDL035C, strain GPR1, active compounds read low 1.03 | locus YDL040C, strain nat1, active compounds read low 0.975 | locus YDL074C, strain BRE1, active compounds read low 0.979 | locus YDL101C, strain DUN1, active compounds read low 0.961 | locus YDL134C, strain PPH21, active compounds read low 1 | locus YDL185W, strain tfp1, active compounds read low 0.97 | locus YDL192W, strain arf1, active compounds read low 0.978 | locus YDR001C, strain nth1, active compounds read low 0.986 | locus YDR069C, strain doa4, active compounds read low 0.968 | locus YDR101C, strain arx1, active compounds read low 0.998 | locus YDR137W, strain rgp1, active compounds read low 0.979 | locus YDR159W, strain sac3, active compounds read low 0.974 | locus YDR162C, strain NBP2, active compounds read low 1.01 | locus YDR195W, strain ref2 0.963 | locus YDR297W, strain sur2, active compounds read low 0.975 | locus YDR318W, strain mcm21, active compounds read low 0.996 | locus YDR334W, strain swr1, active compounds read low 0.988 | locus YDR335W, strain msn5, active compounds read low 0.977 | locus YDR388W, active compounds read low 0.982 | locus YDR392W, strain spt3, active compounds read low 1.07 | locus YDR502C, strain sam2, active compounds read low 0.988 | locus YEL003W, strain gim4, active compounds read low 0.987 | locus YEL037C, strain rad23, active compounds read low 0.991 | locus YEL061C, strain CIN8 (second series), active compounds read low 0.991 | locus YEL061C, strain CIN8, active compounds read low 0.995 | locus YER015W, strain faa2, active compounds read low 0.979 | locus YER016W, strain bim1, active compounds read low 1.02 | locus YER110C, active compounds read low 0.982 | locus YER111C, strain swi4, active compounds read low 0.968 | locus YER155C, strain BEM2 (second series), active compounds read low 0.981 | locus YER155C, strain BEM2, active compounds read low 1.01 | locus YER167W, strain BCK2, active compounds read low 1.01 | locus YFR010W, strain ubp6, active compounds read low 0.95 | locus YGL078C, strain dbp3, active compounds read low 0.99 | locus YGL086W, strain mad1, active compounds read low 0.982 | locus YGL167C, strain pmr1, active compounds read low 0.959 | locus YGL173C, strain kem1, active compounds read low 0.96 | locus YGL227W, strain vid30, active compounds read low 0.97 | locus YGL240W, strain doc1, active compounds read low 0.945 | locus YGL248W, strain PDE1, active compounds read low 0.962 | locus YGL253W, strain hxk2, active compounds read low 0.985 | locus YGR078C, strain PAC10, active compounds read low 0.969 | locus YGR135W, strain pre9, active compounds read low 0.977 | locus YGR252W, strain gcn5, active compounds read low 1.02 | locus YHR013C, strain ard1, active compounds read low 0.996 | locus YHR027C, strain rpn1, active compounds read low 0.986 | locus YHR030C, strain SLT2, active compounds read low 0.991 and 0.976 | locus YHR079C, strain IRE1 (second series), active compounds read low 1 | locus YHR079C, strain IRE1, active compounds read low 0.977 | locus YHR094C, strain hxt1, active compounds read low 0.983 | locus YHR129C, strain ARP1, active compounds read low 0.983 | locus YHR142W, strain chs7, active compounds read low 0.943 | locus YHR200W, strain rpn10, active compounds read low 0.992 | locus YIL066C, strain RNR3, active compounds read low 1.01 | locus YIL073C, strain SPO22, active compounds read low 1.01 | locus YIL125W, strain kgd1, active compounds read low 0.97 | locus YIR030C, strain dcg1, active compounds read low 0.992 | locus YJL092W, strain hpr5, active compounds read low 0.976 | locus YJL095W, strain BCK1 (second series), active compounds read low 0.982 | locus YJL095W, strain BCK1, active compounds read low 0.888 and 0.991 | locus YJL115W, strain asf1, active compounds read low 0.965 | locus YJL129C, strain trk1, active compounds read low 0.943 | locus YJL134W, strain LCB3, active compounds read low 0.994 | locus YJL154C, strain vps35, active compounds read low 0.972 | locus YJL164C, strain tpk1, active compounds read low 0.988 | locus YJL166W, strain qcr8, active compounds read low 0.941 | locus YJL168C, strain set2, active compounds read low 0.983 | locus YJL187C, strain SWE1 (second series), active compounds read low 0.933 | locus YJR043C, strain POL32, active compounds read low 1.03 | locus YJR066W, strain TOR1, active compounds read low 0.958
